Data: PubChem BioAssay (NCATS)
Inconclusive results are not listed. Entries that show only a call come without a potency. Active and inactive are the calls of the source. Calls come from the whole dose curve; as a rule, active = well fitted curve in the direction sought with a large enough effect; inconclusive = small, poorly fitted or top-dose-only effect, or another doubt; inactive = no such curve, though single readings can be large; an effect the other way counts as inactive or inconclusive.

Experiments:
[1] = qHTS to identify inhibitors of the type 1 interferon - major histocompatibility complex class I in skeletal muscle: primary screen against the NCATS Mechanism Interrogation Plate v5.0 (MIPE) Libary (AID 1347411); note: potency is the fitted concentration of half-maximal effect
Method in brief: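 Luminescence from HiBiT-tagged endogenous HLA-B*08:01 served as the MHC class I read-out. CRISPR-engineered C25cl48 human myoblasts received 4.0 ng/ml IFN-beta plus compound for 24 hrs, with an 11-point, 1:3 series topping at 46 uM final.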

[2] = biological target: Glutathione peroxidase 1 (Homo sapiens) (UniProt P07203); experiment: Primary qHTS Assay for Inhibitors of Recombinant Selenoprotein Glutathione Peroxidase 1 (GPX1) (AID 1845191)
Glutathione peroxidase 1 (Homo sapiens), sequence (P07203 whole entry, looked up): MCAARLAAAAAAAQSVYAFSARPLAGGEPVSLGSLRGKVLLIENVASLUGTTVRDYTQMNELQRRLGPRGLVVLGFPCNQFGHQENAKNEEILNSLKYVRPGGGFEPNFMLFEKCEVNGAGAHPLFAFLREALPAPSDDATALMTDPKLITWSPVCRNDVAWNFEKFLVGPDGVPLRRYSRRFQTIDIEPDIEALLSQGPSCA
Method in brief: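 10 nM GPX1 + cpd, 30 min RT; start w/ 1 mM GSH, 0.5 mM cumene hydroperoxide, 0.5 mM NADPH, 100 nM GR, 0.01% BSA; buffer 50 mM Tris-HCl pH 7.5, 2 mM EDTA, 150 mM NaCl; Fl 340/450, 0 & 15 min.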

[3] = biological target: Phospholipid hydroperoxide glutathione peroxidase GPX4 (Homo sapiens) (UniProt P36969); experiment: Primary qHTS Assay for Inhibitors of Recombinant Selenoprotein Glutathione Peroxidase 4 (GPX4) (AID 1845192)
Phospholipid hydroperoxide glutathione peroxidase GPX4 (Homo sapiens), sequence (P36969 whole entry, looked up): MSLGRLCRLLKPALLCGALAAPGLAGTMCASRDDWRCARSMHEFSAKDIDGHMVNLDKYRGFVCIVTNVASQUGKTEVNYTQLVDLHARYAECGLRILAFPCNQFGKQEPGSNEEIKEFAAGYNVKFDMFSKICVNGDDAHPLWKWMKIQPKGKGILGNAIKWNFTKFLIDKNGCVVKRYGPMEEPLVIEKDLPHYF
Method in brief: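 NADPH consumption, followed by fluorescence at 340/450 nm between 0 and 15 min, reports GPX4 activity via coupled glutathione reductase (100 nM). Enzyme 200 nM was pre-exposed to compound 30 min; 0.5 mM cumene hydroperoxide and 1 mM GSH served as substrates.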
Note: nearly all actives have a fitted effect of over 65% in size.

O=C(CBr)N1CC([N+](=O)[O-])([N+](=O)[O-])C1
Potency [1]: inactive
Potency [2]: inactive
Potency [3]: inactive

CC(C)(O)/C=C\C(=O)[C@](C)(O)[C@H]1[C@H](O)C[C@]2(C)[C@@H]3CC=C4[C@@H](C=C(O)C(=O)C4(C)C)[C@]3(C)C(=O)C[C@@]12C
Potency [1]: 3300 nM (active)
Potency [2]: inactive
Potency [3]: inactive

Cn1c(COP(=O)(NCCBr)NCCBr)cnc1[N+](=O)[O-]
Potency [1]: inactive
Potency [2]: inactive
Potency [3]: inactive

Cc1c(N)nc([C@H](CC(N)=O)NC[C@@H](N)C(N)=O)nc1C(=O)N[C@H](C(=O)N[C@@H](C)[C@H](O)[C@@H](C)C(=O)N[C@@H](C(=O)NCCc1nc(-c2nc(C(=O)NCCC[S+](C)C)cs2)cs1)[C@@H](C)O)C(O[C@H]1O[C@H](CO)[C@H](O)[C@@H](O)[C@H]1O[C@H]1O[C@H](CO)[C@@H](O)[C@H](OC(N)=O)[C@@H]1O)c1cnc[nH]1 (stereo partly drawn)
Potency [1]: inactive
Potency [2]: inactive
Potency [3]: inactive

CC(C)[C@]12O[C@H]1[C@@H]1O[C@@]13[C@@]1(C)CCC4=C(COC4=O)[C@@H]1C[C@@H]1O[C@@]13C2=O
Potency [1]: 131 nM (active)
Potency [2]: inactive
Potency [3]: inactive

CN1C(=O)[C@@H](NC(=O)[C@H](CCC(F)(F)F)[C@H](CCC(F)(F)F)C(N)=O)N=C(c2ccccc2)c2ccccc21
Potency [1]: inactive
Potency [2]: inactive
Potency [3]: inactive

COC12C(COC(N)=O)C3=C(C(=O)C(C)=C(N)C3=O)N1CC1C2N1C (stereo not drawn)
Potency [1]: inactive
Potency [2]: inactive
Potency [3]: inactive

C[C@@]12OC(=O)[C@]1([C@@H](O)[C@@H]1C=CCCC1)NC(=O)[C@@H]2CCCl
Potency [1]: 29.4 nM (active)
Potency [2]: inactive
Potency [3]: inactive

C/C=C(\C)C(=O)N[C@@H](c1ccccc1)[C@@H](O)C(=O)O[C@H]1C[C@@]2(O)[C@@H](OC(=O)c3ccccc3)[C@@H]3[C@]4(OC(C)=O)CO[C@@H]4C[C@H](O)[C@@]3(C)C(=O)[C@H](OC(C)=O)C(=C1C)C2(C)C
Potency [1]: inactive
Potency [2]: inactive
Potency [3]: inactive

Cc1[nH]ncc1-c1cc2nc([C@@H]3CC4CCN3CC4)[nH]c(=O)c2s1
Potency [1]: 7390 nM (active)
Potency [2]: inactive
Potency [3]: inactive

CCCCCCC(C)(C)c1cc(O)c2c(c1)OC(C)(C)C1CC=C(CO)C[C@H]21 (stereo partly drawn)
Potency [1]: 13100 nM (active)
Potency [2]: inactive
Potency [3]: inactive

CC(=O)O[C@@]12CO[C@@H]1C[C@H](O)[C@@]1(C)C(=O)[C@H](O)C3=C(C)[C@@H](O)C[C@@](O)([C@@H](OC(=O)c4ccccc4)[C@H]21)C3(C)C
Potency [1]: inactive
Potency [2]: inactive
Potency [3]: inactive

COc1cc2cc(c1Cl)N(C)C(=O)C[C@H](OC(=O)C(C)C)[C@]1(C)O[C@@H]1[C@H](C)[C@@H]1C[C@@](O)(NC(=O)O1)[C@H](OC)/C=C/C=C(\C)C2
Potency [1]: inactive
Potency [2]: inactive
Potency [3]: inactive

C[C@]12COC(=O)C[C@@H]1CC[C@@H]1[C@@H]2CC[C@@]2(C)[C@H]1CC[C@]2(C)O
Potency [1]: inactive
Potency [2]: inactive
Potency [3]: inactive

CC(=O)OC[C@H]1O[C@@H]([S-])[C@H](OC(C)=O)[C@@H](OC(C)=O)[C@@H]1OC(C)=O.CC[PH+](CC)CC.[Au]
Potency [1]: 1170 nM (active)
Potency [3]: inactive

CC(C)(NC(=O)O[C@@H]1CN2CCC1CC2)c1csc(-c2ccc(F)cc2)n1
Potency [1]: inactive
Potency [2]: inactive
Potency [3]: inactive

O=C(O)CNC(=O)C1C(=O)N(C2CCCCC2)C(=O)N(C2CCCCC2)C1=O
Potency [1]: inactive
Potency [2]: inactive
Potency [3]: inactive

CO[C@H]1CCC(O[C@H]2C[C@H]([C@]3(C)CC[C@]4(C[C@H](O)[C@@H](C)[C@@H]([C@@H](C)/C=C(\C)C(=O)[C@H](C)C[C@H](C)C(=O)O)O4)O3)O[C@]3(O[C@@H]([C@H]4O[C@@](O)(CO)[C@H](C)C[C@@H]4C)C[C@@H]3C)[C@@H]2C)O[C@@H]1C (stereo partly drawn)
Potency [2]: inactive
Potency [3]: inactive

N#CC(O[C@@H]1O[C@H](CO[C@@H]2O[C@H](CO)[C@@H](O)[C@H](O)[C@H]2O)[C@@H](O)[C@H](O)[C@H]1O)c1ccccc1 (stereo partly drawn)
Potency [1]: inactive
Potency [2]: inactive
Potency [3]: inactive

COc1cc(C)[nH]c(=O)c1CNC(=O)c1c(C)n([C@H](C)C2CCN(CC(F)(F)F)CC2)c2ccccc12
Potency [1]: inactive
Potency [2]: inactive
Potency [3]: inactive
